# Laboratory results taken from publication PMC5540273 (PLoS ONE, 2017).
# What was measured:
# Settings in all cases: concentration: 1 μM, replicates: in singlicate; n = 1
# TNNI3K = test system: TNNI3K
# TRKA = test system: T1, TRKA
# T1 construct: gene NTRK1
# TRKB = test system: TRKB
# TRKC = test system: T2, TRKC
# T2 construct: gene NTRK3
# TRPM6 = test system: TRPM6
# TSSK1B = test system: TSSK1B
# TSSK3 = test system: TSSK3
# TTK = test system: TTK
# TXK = test system: TXK
# [1] = test system: TYK2(JH1domain-catalytic)
# [2] = test system: TYK2(JH2domain-pseudokinase)
# TYRO3 = test system: TYRO3
# ULK1 = test system: ULK1
# ULK2 = test system: ULK2
# ULK3 = test system: ULK3
# VEGFR2 = test system: T3, VEGFR2
# T3 construct: gene KDR
# VPS34 = test system: T4, VPS34
# T4 construct: gene PIK3C3
# VRK2 = test system: VRK2
# WEE1 = test system: WEE1
# WEE2 = test system: WEE2
# 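Note: KINOMEscan kinase panel screen.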
SMILES,%Inh (TNNI3K) [%],%Inh (TRKA) [%],%Inh (TRKB) [%],%Inh (TRKC) [%],%Inh (TRPM6) [%],%Inh (TSSK1B) [%],%Inh (TSSK3) [%],%Inh (TTK) [%],%Inh (TXK) [%],%Inh [1] [%],%Inh [2] [%],%Inh (TYRO3) [%],%Inh (ULK1) [%],%Inh (ULK2) [%],%Inh (ULK3) [%],%Inh (VEGFR2) [%],%Inh (VPS34) [%],%Inh (VRK2) [%],%Inh (WEE1) [%],%Inh (WEE2) [%]
Nc1ncc(-c2cccnc2)c2scc(-c3ccc4c(c3)CCN4C(=O)Cc3ccccc3)c12 [GSK683281],20,22,0,0,40,20,22,0,10,11,0,15,7,0,10,30,29,0,22,17
CC(=O)Nc1nc2cnc(Nc3cc(NC(=O)c4cccc(C5(C#N)CC5)c4Cl)ccc3C)nc2s1,18,0,0,0,0,0,0,21,33,0,0,15,0,6,0,40,22,0,0,32
CC(C)(C)c1ccc2nccc(Nc3cccc(O)c3)c2c1 [GW856795],0,72,40,31,0,0,60,0,79,42,32,0,0,19,0,50,52,100,0,13
Cl.NC(=O)c1cccc(Nc2nccc(Nc3ccc(Oc4c(Cl)cccc4Cl)c(Cl)c3)n2)c1 [GW659009],0,20,7,11,36,8,88,10,0,21,0,0,35,0,4,0,0,2,0,0
Cl.c1ccc(-c2ccc3c(Nc4ccc5[nH]ncc5c4)ccnc3c2)nc1 [GW440137],0,0,16,17,25,12,7,3,74,14,32,0,12,0,11,66,0,0,0,5
COc1cccc(C2=C(Nc3ccc(Cl)c(C(=O)O)c3)C(=O)NC2=O)c1 [SB-390769],13,0,48,34,0,30,16,0,3,100,100,0,100,100,100,0,0,31,14,0
COc1cc2c(cc1OCCN1CCNCC1)ncc1c3ccc(C#N)cc3[nH]c21,0,99.8,94.1,77,100,22,15,0,11,50,15,0,91.9,99.8,47,49,0,15,0,0
Cc1cccc(NC(=O)Nc2ccc(Oc3ncnc4ccn(C)c34)cc2)c1,0,20,35,57,0,19,0,0,0,0,0,0,0,0,2,99.7,0,0,0,0
CN(C)Cc1ccc(-c2ccc3c(Nc4ccc(Oc5ccccn5)cc4)ccnc3c2)o1 [GW567148],0,100,31,35,52,0,6,0,0,30,18,38,19,0,5,17,0,4,0,2
Clc1ccc(-c2nn3ncccc3c2-c2ccnc(Nc3ccc4c(c3)OCCO4)n2)cc1 [GW829116],0,0,0,0,7,0,0,2,0,0,0,0,0,0,0,29,0,16,0,0
